Reference: paper PMC7862700, “An all-to-all approach to the identification of sequence-specific readers for epigenetic DNA modifications on cytosine”

Experiments:
Test in all cases: DAPPL (digital affinity profiling via proximity ligation, sequencing); 10 mM Tris-HCl pH 7.5, 50 mM NaCl, 1 mM DTT, 4% glycerol, room temperature, 30 min; GST-TFs on glutathione beads, 16-mer random dsDNA library, 0.1% formaldehyde crosslink after washing; high values mean tight binding
FLI1 = molecular target: T1, FLI1 (Homo sapiens, UniProt Q01543 1-452); conditions: protein: recombinant; tags: N-terminal GST; dsDNA, one strand shown
T1 sequence: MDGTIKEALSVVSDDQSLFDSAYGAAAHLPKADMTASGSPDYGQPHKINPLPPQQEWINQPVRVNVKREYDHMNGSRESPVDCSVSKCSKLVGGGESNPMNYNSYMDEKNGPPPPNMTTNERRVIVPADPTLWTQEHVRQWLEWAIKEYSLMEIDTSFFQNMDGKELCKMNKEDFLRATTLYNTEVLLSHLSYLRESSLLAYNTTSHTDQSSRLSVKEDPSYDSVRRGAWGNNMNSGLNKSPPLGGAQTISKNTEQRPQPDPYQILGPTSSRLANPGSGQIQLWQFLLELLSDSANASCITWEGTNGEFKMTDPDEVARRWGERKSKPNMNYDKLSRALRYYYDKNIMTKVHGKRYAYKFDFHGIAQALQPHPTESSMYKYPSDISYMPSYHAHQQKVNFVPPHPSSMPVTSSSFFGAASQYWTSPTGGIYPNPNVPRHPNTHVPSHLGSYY
Summary of the method: (§1)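 Binding signal is defined as a hexamer's read frequency for one factor over its frequency for the tag-only sample. To obtain reads, GST-fused human transcription factors were expressed in yeast, captured on glutathione beads, barcoded with DNA and pooled with that sample. Pools met 200 nmole of a 16-mer random double-stranded DNA library in Tris/NaCl/DTT/glycerol buffer for 30 min at room temperature before washing, 0.1% formaldehyde crosslinking, proximity ligation (BsaI/T4 ligase, 1 h, 37 °C), PCR and Illumina NextSeq500 sequencing.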

ELK1 = molecular target: T2, ELK1 (Homo sapiens, UniProt P19419 1-428); conditions: protein: recombinant; tags: N-terminal GST; dsDNA, one strand shown
T2 sequence: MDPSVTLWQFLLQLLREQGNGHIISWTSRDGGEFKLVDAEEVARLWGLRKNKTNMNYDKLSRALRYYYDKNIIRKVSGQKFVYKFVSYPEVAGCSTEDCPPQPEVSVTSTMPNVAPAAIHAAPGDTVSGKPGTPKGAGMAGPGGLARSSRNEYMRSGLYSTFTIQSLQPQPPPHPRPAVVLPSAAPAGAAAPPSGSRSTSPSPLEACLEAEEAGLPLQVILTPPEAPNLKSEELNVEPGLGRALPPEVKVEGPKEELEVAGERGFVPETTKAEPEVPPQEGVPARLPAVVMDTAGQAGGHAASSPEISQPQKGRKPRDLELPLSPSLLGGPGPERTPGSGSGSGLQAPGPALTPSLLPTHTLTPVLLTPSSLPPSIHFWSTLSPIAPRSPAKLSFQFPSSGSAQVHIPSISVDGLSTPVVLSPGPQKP
Summary of the method: as §1

GABPA = molecular target: T3, GABPA (Homo sapiens, UniProt Q06546 1-454); conditions: protein: recombinant; tags: N-terminal GST; dsDNA, one strand shown
T3 sequence: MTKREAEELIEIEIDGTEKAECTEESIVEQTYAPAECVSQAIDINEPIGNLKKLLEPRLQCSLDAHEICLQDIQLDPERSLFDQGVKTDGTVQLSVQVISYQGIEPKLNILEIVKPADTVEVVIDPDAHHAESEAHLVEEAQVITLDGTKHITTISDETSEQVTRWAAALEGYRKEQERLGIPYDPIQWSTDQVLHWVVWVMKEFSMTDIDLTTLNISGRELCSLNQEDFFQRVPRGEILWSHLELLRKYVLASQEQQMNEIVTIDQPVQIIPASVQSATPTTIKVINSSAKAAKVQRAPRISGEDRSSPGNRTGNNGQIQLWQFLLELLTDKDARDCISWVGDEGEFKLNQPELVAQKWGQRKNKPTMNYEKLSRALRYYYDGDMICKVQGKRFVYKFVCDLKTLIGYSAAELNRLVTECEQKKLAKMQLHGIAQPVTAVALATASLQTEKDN
Summary of the method: as §1

ERG = molecular target: T4, ERG (Homo sapiens, UniProt P11308 1-479); conditions: protein: recombinant; tags: N-terminal GST; dsDNA, one strand shown
T4 sequence: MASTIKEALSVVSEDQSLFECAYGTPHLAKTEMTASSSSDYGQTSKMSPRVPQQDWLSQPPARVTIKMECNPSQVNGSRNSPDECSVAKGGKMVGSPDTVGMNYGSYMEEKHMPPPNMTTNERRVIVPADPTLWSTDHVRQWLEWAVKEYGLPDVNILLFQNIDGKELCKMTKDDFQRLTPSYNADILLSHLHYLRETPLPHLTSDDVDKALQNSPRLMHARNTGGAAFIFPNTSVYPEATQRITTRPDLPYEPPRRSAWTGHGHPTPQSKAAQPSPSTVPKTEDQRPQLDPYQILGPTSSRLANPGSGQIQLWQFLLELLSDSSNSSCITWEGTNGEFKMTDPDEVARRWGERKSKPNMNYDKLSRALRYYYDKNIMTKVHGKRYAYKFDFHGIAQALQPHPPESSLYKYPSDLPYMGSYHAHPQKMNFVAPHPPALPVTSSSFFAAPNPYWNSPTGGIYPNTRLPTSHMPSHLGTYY
Summary of the method: as §1

ELF1 = ELF1 (Homo sapiens, UniProt P32519 1-619); conditions: protein: recombinant; tags: N-terminal GST; dsDNA, one strand shown
Summary of the method: as §1

EHF = molecular target: T5, EHF (Homo sapiens, UniProt Q9NZC4 1-300); conditions: protein: recombinant; tags: N-terminal GST; dsDNA, one strand shown
T5 sequence: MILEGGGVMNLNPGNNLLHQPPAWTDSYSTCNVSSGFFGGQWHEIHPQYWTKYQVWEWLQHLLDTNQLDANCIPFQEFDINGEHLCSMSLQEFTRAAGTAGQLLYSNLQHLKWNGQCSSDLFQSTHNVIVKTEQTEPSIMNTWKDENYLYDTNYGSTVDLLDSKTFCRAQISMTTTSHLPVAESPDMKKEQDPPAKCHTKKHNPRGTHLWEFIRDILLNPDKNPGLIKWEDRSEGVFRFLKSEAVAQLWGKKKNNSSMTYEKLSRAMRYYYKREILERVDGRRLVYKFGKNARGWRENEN
Summary of the method: as §1

SPI1 = SPI1 (Homo sapiens, UniProt P17947 1-270); conditions: protein: recombinant; tags: N-terminal GST; dsDNA, one strand shown
Summary of the method: as §1

SPIB = SPIB (Homo sapiens, UniProt Q01892 1-262); conditions: protein: recombinant; tags: N-terminal GST; dsDNA, one strand shown
Summary of the method: as §1

ELK3 = molecular target: T6, ELK3 (Homo sapiens, UniProt P41970 1-407); conditions: protein: recombinant; tags: N-terminal GST; dsDNA, one strand shown
T6 sequence: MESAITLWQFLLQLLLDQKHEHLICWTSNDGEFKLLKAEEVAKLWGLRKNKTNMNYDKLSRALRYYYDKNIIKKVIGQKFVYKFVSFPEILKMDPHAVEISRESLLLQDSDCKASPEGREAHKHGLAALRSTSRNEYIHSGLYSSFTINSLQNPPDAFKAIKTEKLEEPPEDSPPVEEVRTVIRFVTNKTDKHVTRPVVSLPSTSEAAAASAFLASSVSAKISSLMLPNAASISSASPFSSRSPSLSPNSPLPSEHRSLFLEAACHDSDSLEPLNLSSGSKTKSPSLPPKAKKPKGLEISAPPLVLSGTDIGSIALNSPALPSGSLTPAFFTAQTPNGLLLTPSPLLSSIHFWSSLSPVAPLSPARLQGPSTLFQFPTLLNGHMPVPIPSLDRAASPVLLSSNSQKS
Summary of the method: as §1

FEV = molecular target: T7, FEV (Homo sapiens, UniProt Q99581 1-238); conditions: protein: recombinant; tags: N-terminal GST; dsDNA, one strand shown
T7 sequence: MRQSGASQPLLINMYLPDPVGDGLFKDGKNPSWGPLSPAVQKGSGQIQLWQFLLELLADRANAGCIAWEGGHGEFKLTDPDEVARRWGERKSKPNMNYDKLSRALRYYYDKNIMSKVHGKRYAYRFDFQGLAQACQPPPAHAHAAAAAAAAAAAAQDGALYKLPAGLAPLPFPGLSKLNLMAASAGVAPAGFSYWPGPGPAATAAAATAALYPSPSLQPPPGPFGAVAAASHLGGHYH
Summary of the method: as §1

ETV5 = ETV5 (Homo sapiens, UniProt P41161 1-510); conditions: protein: recombinant; tags: N-terminal GST; dsDNA, one strand shown
Summary of the method: as §1

HSF1 = HSF1 (Homo sapiens, UniProt Q00613 1-529); conditions: protein: recombinant; tags: N-terminal GST; chain copies: 3; dsDNA, one strand shown
Summary of the method: as §1

SPIC = molecular target: T8, SPIC (Homo sapiens, UniProt Q8N5J4 1-248); conditions: protein: recombinant; tags: N-terminal GST; dsDNA, one strand shown
T8 sequence: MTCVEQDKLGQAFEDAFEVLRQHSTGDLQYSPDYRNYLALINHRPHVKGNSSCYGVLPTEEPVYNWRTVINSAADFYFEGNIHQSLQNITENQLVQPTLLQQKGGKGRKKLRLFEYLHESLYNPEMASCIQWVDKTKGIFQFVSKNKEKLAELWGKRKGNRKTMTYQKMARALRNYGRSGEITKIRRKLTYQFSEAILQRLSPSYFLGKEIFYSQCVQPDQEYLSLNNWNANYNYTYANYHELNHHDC
Summary of the method: as §1

ELF4 = ELF4 (Homo sapiens, UniProt Q99607 1-663); conditions: protein: recombinant; tags: N-terminal GST; dsDNA, one strand shown
Summary of the method: as §1

ELK4 = molecular target: T9, ELK4 (Homo sapiens, UniProt P28324-2 1-405); conditions: protein: recombinant; tags: N-terminal GST; dsDNA, one strand shown
T9 sequence: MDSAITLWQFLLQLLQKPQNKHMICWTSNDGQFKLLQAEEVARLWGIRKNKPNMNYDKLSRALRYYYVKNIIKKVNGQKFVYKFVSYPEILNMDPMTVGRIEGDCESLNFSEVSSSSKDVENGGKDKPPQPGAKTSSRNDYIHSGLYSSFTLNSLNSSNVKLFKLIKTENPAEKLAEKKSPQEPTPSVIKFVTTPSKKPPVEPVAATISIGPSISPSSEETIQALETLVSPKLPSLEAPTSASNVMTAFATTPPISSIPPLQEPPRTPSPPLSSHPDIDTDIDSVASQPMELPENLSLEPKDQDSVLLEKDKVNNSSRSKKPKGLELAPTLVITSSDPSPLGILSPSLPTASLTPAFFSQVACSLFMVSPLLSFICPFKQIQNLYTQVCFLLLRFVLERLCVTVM
Summary of the method: as §1

ETV2 = molecular target: T10, ETV2 (Homo sapiens, UniProt O00321 1-342); conditions: protein: recombinant; tags: N-terminal GST; dsDNA, one strand shown
T10 sequence: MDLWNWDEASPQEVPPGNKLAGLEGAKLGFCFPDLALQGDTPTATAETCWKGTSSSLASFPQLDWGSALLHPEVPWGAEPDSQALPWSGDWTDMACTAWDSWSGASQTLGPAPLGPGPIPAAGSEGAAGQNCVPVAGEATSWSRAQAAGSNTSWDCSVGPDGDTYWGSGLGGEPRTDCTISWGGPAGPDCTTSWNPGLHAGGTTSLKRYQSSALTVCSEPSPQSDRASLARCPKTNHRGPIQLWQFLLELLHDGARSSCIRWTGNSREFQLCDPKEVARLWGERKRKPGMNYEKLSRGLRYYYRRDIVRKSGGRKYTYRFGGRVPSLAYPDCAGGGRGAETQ
Summary of the method: as §1

ELF3 = molecular target: T11, ELF3 (Homo sapiens, UniProt P78545 1-371); conditions: protein: recombinant; tags: N-terminal GST; dsDNA, one strand shown
T11 sequence: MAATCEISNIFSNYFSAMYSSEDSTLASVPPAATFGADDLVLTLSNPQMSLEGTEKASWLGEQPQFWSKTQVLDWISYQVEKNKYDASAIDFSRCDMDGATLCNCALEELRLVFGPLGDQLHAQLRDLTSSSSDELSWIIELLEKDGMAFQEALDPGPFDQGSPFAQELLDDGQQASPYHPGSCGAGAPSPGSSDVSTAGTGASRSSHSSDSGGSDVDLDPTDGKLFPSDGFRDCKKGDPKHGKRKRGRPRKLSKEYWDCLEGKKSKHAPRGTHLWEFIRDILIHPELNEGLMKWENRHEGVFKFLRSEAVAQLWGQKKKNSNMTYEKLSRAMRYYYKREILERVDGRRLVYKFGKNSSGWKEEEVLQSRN
Summary of the method: as §1

CRX = CRX (Homo sapiens, UniProt O43186 1-299); conditions: protein: recombinant; tags: N-terminal GST; dsDNA, one strand shown
Summary of the method: as §1

ETV1 = ETV1 (Homo sapiens, UniProt P50549 1-477); conditions: protein: recombinant; tags: N-terminal GST; dsDNA, one strand shown
Summary of the method: as §1

Chain of HSF1 (Q00613 whole entry): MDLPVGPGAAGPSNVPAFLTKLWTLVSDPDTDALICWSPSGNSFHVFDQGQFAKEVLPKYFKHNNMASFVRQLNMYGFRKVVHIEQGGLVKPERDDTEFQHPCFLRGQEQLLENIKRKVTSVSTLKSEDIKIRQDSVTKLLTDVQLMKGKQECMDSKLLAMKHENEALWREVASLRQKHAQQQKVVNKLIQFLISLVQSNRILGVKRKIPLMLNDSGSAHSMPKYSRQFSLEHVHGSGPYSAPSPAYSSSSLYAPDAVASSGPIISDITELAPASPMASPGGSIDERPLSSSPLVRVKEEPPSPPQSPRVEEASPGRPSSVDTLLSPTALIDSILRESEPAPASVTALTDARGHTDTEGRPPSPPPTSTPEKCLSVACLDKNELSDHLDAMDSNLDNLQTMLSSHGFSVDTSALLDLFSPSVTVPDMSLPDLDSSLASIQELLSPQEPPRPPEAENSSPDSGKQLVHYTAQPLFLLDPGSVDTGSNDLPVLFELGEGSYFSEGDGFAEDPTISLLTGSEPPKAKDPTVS
Chain of ELF1 (P32519 whole entry): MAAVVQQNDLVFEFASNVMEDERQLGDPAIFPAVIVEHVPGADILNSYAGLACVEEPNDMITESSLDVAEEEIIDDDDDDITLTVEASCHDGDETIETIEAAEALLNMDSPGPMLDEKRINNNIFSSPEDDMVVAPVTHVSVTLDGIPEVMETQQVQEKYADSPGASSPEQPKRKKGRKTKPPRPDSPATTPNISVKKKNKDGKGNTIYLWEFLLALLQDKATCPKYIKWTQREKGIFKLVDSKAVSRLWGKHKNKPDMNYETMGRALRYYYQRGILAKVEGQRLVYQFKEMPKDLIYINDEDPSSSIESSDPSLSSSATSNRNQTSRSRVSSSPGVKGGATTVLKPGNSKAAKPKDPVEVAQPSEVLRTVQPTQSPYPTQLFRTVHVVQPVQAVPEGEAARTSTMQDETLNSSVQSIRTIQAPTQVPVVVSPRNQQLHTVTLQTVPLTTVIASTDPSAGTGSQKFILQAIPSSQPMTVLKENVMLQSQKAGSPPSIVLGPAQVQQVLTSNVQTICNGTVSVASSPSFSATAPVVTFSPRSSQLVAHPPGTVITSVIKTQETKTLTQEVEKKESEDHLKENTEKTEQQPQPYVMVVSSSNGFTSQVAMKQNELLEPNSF
Chain of ETV1 (P50549 whole entry): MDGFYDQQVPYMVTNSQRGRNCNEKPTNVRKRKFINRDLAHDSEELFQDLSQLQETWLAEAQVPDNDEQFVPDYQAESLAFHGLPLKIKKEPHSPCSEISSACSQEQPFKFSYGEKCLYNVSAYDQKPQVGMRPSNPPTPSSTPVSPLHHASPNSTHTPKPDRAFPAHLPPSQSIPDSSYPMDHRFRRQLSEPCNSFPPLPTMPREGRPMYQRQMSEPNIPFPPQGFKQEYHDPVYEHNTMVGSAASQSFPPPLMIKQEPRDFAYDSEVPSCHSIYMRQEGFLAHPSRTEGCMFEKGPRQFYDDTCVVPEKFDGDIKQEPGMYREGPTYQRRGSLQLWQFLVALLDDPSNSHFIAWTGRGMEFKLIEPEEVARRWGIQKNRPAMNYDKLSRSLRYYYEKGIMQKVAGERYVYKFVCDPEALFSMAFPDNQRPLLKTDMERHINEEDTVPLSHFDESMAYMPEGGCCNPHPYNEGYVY
Chain of CRX (O43186 whole entry): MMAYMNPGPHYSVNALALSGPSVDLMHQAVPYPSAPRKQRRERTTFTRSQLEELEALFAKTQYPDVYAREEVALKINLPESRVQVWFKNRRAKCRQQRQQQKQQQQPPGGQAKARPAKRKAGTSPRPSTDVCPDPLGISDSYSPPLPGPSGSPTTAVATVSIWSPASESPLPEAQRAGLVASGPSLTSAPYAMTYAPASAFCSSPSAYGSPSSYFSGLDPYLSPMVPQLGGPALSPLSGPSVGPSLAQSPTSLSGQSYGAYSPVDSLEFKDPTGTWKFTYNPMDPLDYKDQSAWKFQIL
Chain of ETV5 (P41161 whole entry): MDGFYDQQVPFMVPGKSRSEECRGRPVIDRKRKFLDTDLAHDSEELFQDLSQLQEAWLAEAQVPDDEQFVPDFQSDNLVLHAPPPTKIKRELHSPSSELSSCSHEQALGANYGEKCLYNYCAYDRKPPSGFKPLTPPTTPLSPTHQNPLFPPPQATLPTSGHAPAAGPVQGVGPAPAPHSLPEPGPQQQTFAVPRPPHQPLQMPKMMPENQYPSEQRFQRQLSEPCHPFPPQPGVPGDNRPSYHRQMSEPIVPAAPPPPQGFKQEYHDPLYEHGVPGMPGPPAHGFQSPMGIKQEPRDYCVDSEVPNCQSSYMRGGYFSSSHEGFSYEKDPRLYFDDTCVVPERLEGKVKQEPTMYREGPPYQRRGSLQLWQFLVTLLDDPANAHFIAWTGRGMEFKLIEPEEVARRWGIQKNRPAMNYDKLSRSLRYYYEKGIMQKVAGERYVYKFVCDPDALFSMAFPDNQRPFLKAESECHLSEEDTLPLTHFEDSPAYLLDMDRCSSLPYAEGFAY
Chain of SPIB (Q01892 whole entry): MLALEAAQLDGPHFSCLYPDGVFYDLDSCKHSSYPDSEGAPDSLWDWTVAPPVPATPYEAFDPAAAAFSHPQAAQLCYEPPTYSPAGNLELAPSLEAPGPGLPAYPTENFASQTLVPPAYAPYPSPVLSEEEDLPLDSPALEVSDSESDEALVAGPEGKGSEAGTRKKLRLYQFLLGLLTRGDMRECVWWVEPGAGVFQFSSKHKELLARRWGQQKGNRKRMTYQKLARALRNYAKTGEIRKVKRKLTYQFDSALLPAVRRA
Chain of ELF4 (Q99607 whole entry): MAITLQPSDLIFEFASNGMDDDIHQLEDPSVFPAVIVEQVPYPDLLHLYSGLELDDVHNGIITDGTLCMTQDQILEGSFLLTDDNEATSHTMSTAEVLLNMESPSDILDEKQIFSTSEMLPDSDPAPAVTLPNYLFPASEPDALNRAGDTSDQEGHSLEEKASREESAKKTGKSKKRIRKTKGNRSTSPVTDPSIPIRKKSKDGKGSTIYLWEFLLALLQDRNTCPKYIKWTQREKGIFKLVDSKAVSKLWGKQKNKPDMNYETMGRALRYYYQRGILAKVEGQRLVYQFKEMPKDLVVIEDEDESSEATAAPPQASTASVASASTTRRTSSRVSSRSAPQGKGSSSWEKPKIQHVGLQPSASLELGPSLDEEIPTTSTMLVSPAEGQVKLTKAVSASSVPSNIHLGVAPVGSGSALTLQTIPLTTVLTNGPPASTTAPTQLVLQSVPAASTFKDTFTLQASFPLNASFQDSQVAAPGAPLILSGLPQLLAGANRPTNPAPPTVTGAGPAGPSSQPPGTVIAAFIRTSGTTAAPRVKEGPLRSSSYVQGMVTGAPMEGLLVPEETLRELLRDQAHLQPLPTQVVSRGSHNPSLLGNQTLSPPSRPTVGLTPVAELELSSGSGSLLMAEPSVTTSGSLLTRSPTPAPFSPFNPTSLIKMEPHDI

Question: Which results are given for TAATAA?
Answer: binding signal (FLI1): 1.17 fold enrichment (6-mer frequency, TF over GST control); binding signal (ELK1): 1.19 fold enrichment (6-mer frequency, TF over GST control); binding signal (GABPA): 1.21 fold enrichment (6-mer frequency, TF over GST control); binding signal (ERG): 1.22 fold enrichment (6-mer frequency, TF over GST control); binding signal (ELF1): 1.16 fold enrichment (6-mer frequency, TF over GST control); binding signal (EHF): 1.24 fold enrichment (6-mer frequency, TF over GST control); binding signal (SPI1): 1.09 fold enrichment (6-mer frequency, TF over GST control); binding signal (SPIB): 1.27 fold enrichment (6-mer frequency, TF over GST control); binding signal (ELK3): 1.05 fold enrichment (6-mer frequency, TF over GST control); binding signal (FEV): 1.13 fold enrichment (6-mer frequency, TF over GST control); binding signal (ETV5): 1.22 fold enrichment (6-mer frequency, TF over GST control); binding signal (HSF1): 1.76 fold enrichment (6-mer frequency, TF over GST control); binding signal (SPIC): 1.17 fold enrichment (6-mer frequency, TF over GST control); binding signal (ELF4): 1.21 fold enrichment (6-mer frequency, TF over GST control); binding signal (ELK4): 1.06 fold enrichment (6-mer frequency, TF over GST control); binding signal (ETV2): 1.17 fold enrichment (6-mer frequency, TF over GST control); binding signal (ELF3): 1.21 fold enrichment (6-mer frequency, TF over GST control); binding signal (CRX): 2.43 fold enrichment (6-mer frequency, TF over GST control); binding signal (ETV1): 1.12 fold enrichment (6-mer frequency, TF over GST control)
